Data: PubChem BioAssay AID1049 (The Scripps Research Institute Molecular Screening Center, 2008)
The campaign covered roughly 200,000 compounds. About 780 (0.39%) were called active. Cut-off read from the data, not from the text of the source: active = TR-FRET ratio above about 2000; inactive = the rest. The sample as a whole holds a higher share of actives than the screen did.

Assay: TR-FRET signal artefacts, primary screen, artefact control for PPARgamma SRC-2 agonist project, biochemical (AID 1049)
Settings: TR-FRET artefact counter-screen; at 8 µM; active compounds read high

| Compound | TR-FRET ratio |
| --- | --- |
| CC(=O)c1ccc(S(=O)(=O)N2CCN(c3nc4c(C)c(C)ccc4cc3C#N)CC2)cc1 | 2950 (active) |
| COc1ccc(-c2nnco2)cc1OC | 1520 (inactive) |
| COc1ccc(-n2c(O)c(C=NCC(c3ccco3)N3CCCC3)c3ccccc3c2=O)cc1OC (stereo not given) | 1590 (inactive) |
| COC(=O)CSc1nccc(-c2cccs2)n1 | 1880 (inactive) |
| O=C(N1CCCCC1)N1CCN(C(=O)N2CCCCC2)CC1 | 1520 (inactive) |
| Cc1cc(OCCN2CCCC2)cc(C(C)C)c1 | 1530 (inactive) |
| CCN(C(=O)COC(=O)c1c(NC(C)=O)sc(C)c1C)C1CCS(=O)(=O)C1 (stereo not given) | 1610 (inactive) |
| CC(=O)N1c2ccccc2N(Cc2ccc([N+](=O)[O-])cc2)C(=O)C1(C)C | 1510 (inactive) |
| COc1ccc(NC(=O)CN2C(=O)CSC2=O)cc1 | 1580 (inactive) |
| COc1cccc(NC(=O)c2ccc3c(SCC(=O)O)c4c(nc3c2)CCCC4)c1 | 1460 (inactive) |
| CCCOc1ccc(NC(=O)C2OC3OC(C)(C)OC3C3OC(C)(C)OC23)cc1 (stereo not given) | 1480 (inactive) |
| Cc1cccc(OCc2nnc(SCC(=O)N3CCN(C(=O)c4ccco4)CC3)n2C)c1C | 1760 (inactive) |
| CCOC(=O)c1c(NC(=O)CNC2CCCc3ccccc32)sc(C(N)=O)c1C (stereo not given) | 2030 (active) |
| CCCCCC(O)c1cccc(OCc2ccc3ccccc3n2)c1 (stereo not given) | 1460 (inactive) |
| O=C1NC(c2cccc(Cl)c2)Nc2ccccc21 (stereo not given) | 1540 (inactive) |
| O=C(O)Cc1sc(-c2ccccc2)nc1-c1cccs1 | 2400 (active) |
| CCOC(=O)c1sc(NC(=O)CSc2n[nH]c(CC)n2)nc1C | 1730 (inactive) |
| Cc1ccc(S(=O)(=O)N2CCOCC2)cc1NC(=O)CSc1nnc(N)s1 | 1520 (inactive) |
| O=C(Nc1cccc(CCc2ccccn2)c1)c1ccc(Cl)cc1 | 1410 (inactive) |
| O=C(COC(=O)/C=C/c1cccc(Cl)c1)NCCc1ccccc1 | 1440 (inactive) |
| CCN(CC)C(=O)C(=O)Nc1cccc(Br)c1 | 1590 (inactive) |
| CCn1c(=O)cc(SCC(=O)NCc2ccc3c(c2)OCO3)c2ccccc21 | 2130 (active) |
| COc1ccc(NC(=O)COC(=O)c2ccc(NS(=O)(=O)/C=C/c3ccccc3)cc2)cc1 | 1720 (inactive) |
| Cc1cccc(-c2ncc(CN3CCC(CO)(CCCc4ccccc4)CC3)cn2)c1 | 1690 (inactive) |
| O=C(c1ccncc1)c1ccc([N+](=O)[O-])cc1 | 1700 (inactive) |
